Sampled rows, rich in hits. Any-hit rate of the full collection: about 11%.
HCV inhibitor: qHTS Assay for Inhibitors of Hepatitis C Virus (HCV); Huh7.5.1 HCVcc-Cre infection, luciferase reporter, 44 h; Potency, µM (highest dose often 41.8 µM), usual class: inhibitors; 340,000 tested, 3.4% active; AID 651820, 2012
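Cells seeded at 1,000/well and cultured 4 h, then compounds added followed by HCVcc-Cre virus (~0.5 moi). After 44 h further culture, luciferase substrate was added, plates held 15 min at room temperature, and luminescence read for 15 sec.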
AmpC no deterg: qHTS Inhibitors of AmpC Beta-Lactamase (assay without detergent) | Potency, µM (titrated, usually from 57.1 µM), most hits filed as inhibitors | AmpC nitrocefin hydrolysis, absorbance 480 nm, 0.0001% Triton | AID 485341, 2010 | 330,000 tested, 0.52% active; also: nearly all actives have a fitted effect of over 20% in size
Target sequence (P00811 whole entry, looked up): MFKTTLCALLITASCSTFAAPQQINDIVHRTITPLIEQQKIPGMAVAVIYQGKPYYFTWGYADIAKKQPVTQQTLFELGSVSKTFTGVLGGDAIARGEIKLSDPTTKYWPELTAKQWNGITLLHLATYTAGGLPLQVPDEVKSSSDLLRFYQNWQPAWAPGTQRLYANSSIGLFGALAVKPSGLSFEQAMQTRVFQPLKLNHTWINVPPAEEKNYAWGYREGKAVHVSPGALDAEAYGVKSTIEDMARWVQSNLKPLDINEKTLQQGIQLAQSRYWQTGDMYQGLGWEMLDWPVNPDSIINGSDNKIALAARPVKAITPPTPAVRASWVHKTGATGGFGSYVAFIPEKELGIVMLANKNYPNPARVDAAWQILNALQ
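AmpC (5.3 nM in the dispensed reagent) in 20 mM phosphate pH 7.0 with 0.01% (detergent screen) or 0.0001% Triton X-100 was preincubated with compounds for 15 min at room temperature. Nitrocefin was then added from an 800 uM solution, and hydrolysis was followed at 480 nm.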
AMA1-RON2 inh: qHTS for Inhibitors of AMA1-RON; Towards Development of Antimalarial Drug Lead: Primary Screen | Potency, µM (highest dose often 58.2 µM), actives largely listed as inhibitors | AID 720542, 2013 | 360,000 tested, 0.2% active | Plasmodium falciparum AMA1 (3D7) - RON2 peptide interaction | AlphaScreen AMA1-biotinylated RON2 peptide binding; also: nearly all actives have a fitted effect of over 45% in size
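AMA1 (3D7) with his tag at 25 nM final met compounds first, then biotinylated RON2 peptide at 25 nM; detection used donor plus acceptor beads, 10 µg/mL apiece, read by AlphaScreen after 30 min at room temperature.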
Pf growth 48h: Primary qHTS for delayed death inhibitors of the malarial parasite plastid, 48 hour incubation | P. falciparum luciferase growth in erythrocytes, 48 h | Potency, µM (titrated, usually from 28.7 µM), usual class: inhibitors | 310,000 tested, 5.9% active
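Here the parasites carry a stable luciferase gene and grow inside erythrocytes in Albumax-based RPMI medium with compound for one erythrocytic cycle. Activity is scored as loss of luminescent signal.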
Pf growth 96h: Primary qHTS for delayed death inhibitors of the malarial parasite plastid, 96 hour incubation | P. falciparum luciferase reporter growth, 96 h | Potency, µM (series often up to 28.7 µM), most hits filed as inhibitors | 320,000 tested, 6.9% active | AID 504834, 2011
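P. falciparum expressing integrated firefly luciferase grown in erythrocytes (2% hematocrit, 0.05% parasitemia final) with compounds for 96 hours at 37 C, 5% CO2. Growth inhibition read as loss of luminescence after adding luciferase detection reagent.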
AmpC detergent: qHTS Inhibitors of AmpC Beta-Lactamase (assay with detergent); P00811; AmpC hydrolysis of nitrocefin, absorbance 480 nm, 0.01% Triton; Potency, µM (doses to about 114 µM), most hits filed as inhibitors; 370,000 tested, 0.041% active; AID 485294, 2010; also: nearly all actives have a fitted effect of over 25% in size
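AmpC (5.3 nM in the dispensed reagent) in 20 mM phosphate pH 7.0 with 0.01% (detergent screen) or 0.0001% Triton X-100 was preincubated with compounds for 15 min at room temperature. Nitrocefin was then added from an 800 uM solution, and hydrolysis was followed at 480 nm.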
Numbers stand for hits; . = inactive; ? = inconclusive; / = no result shown; ! = repeats disagree; [ ] = another dose, or the depositor's remark. Calls follow the shape of the dose curve; as a rule, active = well fitted curve in the direction sought with a large enough effect; inconclusive = small, poorly fitted or top-dose-only effect, or another doubt; inactive = no such curve, though single readings can be large; an effect the other way counts as inactive or inconclusive.

SMILES | HCV inhibitor | AmpC no deterg | AMA1-RON2 inh | Pf growth 48h | Pf growth 96h | AmpC detergent
CCCS(=O)(=O)c1nc(S(=O)(=O)c2ccc(C)cc2)c(N(C)Cc2ccccc2)s1 | / | / | / | / | / | .
CCCCCCn1c(SCC(=O)c2c(N)n(C)c(=O)n(C)c2=O)nc2ccccc21 | ? | . | . | / | 0.928µM | .
Cc1cc(C(=O)Nc2cc(C(F)(F)F)ccc2N2CCOCC2)no1 | / | . | . | ? | ? | .
CC(C)C(=O)N[C@H]1CCC2C3CC=C4C[C@@H](O)CC[C@]4(C)C3CC[C@@]21C (some centres undefined) | . | . | . | / | / | /
CC(=O)N1CCCC(N2CCN(c3cccc(C(F)(F)F)c3)CC2)C1 (centres undefined) | . | . | . | . | ? | .
Cc1cc(C(=O)CSc2nnnn2C)c(C)n1-c1ccc2c(c1)OCCO2 | . | . | . | . | / | .
COc1ccc2c(C(=O)CCl)c[nH]c2c1 | ? | . | . | 15µM | ? | ?
Cc1cc(/C=N/n2c(COc3ccccc3)nc3ccccc3c2=O)c(O)c([N+](=O)[O-])c1 | ? | 20µM | ? | . | . | ?
COc1ccccc1-c1c(C)nn2c(N3CCN(c4cccc(Cl)c4)CC3)cc(C)nc12 | / | / | / | / | / | .
Cc1nc(N2CCN(c3ccccn3)CC2)c2c(C)c(C(=O)Nc3c(F)cc(F)cc3Br)sc2n1 | 13µM | . | . | 12µM | . | .
COc1ccc(NC(=O)Cn2c3ncccc3c(=O)n2-c2ccc(C)c(C)c2)c(OC)c1 | / | / | / | / | / | .
COc1ccc(C)c2sc(N3CCN(C(=O)c4ccco4)CC3)nc12 | / | / | / | / | / | .
Cc1cccc(N2CCN(c3ncnc4c3nc3n4CCCCC3)CC2C)c1 (centres undefined) | / | / | / | / | / | .
CCOC(=O)[C@H]1[C@H]2COc3ccc(OC)cc3[C@H]2N2C(=O)CN(Cc3ccccc3)C(=O)[C@@]12C | . | / | . | / | / | /
CC(C)[C@H]1C(=O)Nc2ccccc2N1C(=O)N[C@@H](Cc1ccccc1)C(=O)N[C@@H](C(=O)O)c1ccccc1 | . | . | . | . | . | .
Cc1ccc(C)c(N2CCN(C(=O)CN3C(=O)COc4ccc(S(=O)(=O)N5CCC(C)CC5)cc43)CC2)c1 | / | / | / | / | / | .
Cc1c(CC(=O)NCCCCCC(=O)O)c(=O)oc2cc3c(cc12)CCC(C)(C)O3 | . | . | . | . | ? | .
Cc1nn(-c2ccc([N+](=O)[O-])cc2)c2c1C(c1ccc(OC(F)F)cc1)N1C(=N2)C(=O)Nc2ccccc21 (centres undefined) | 2µM | . | . | ? | ? | .
Cc1c(C)c2ccc(OC(C)C(=O)NC3CC(C)(C)NC(C)(C)C3)cc2oc1=O (centres undefined) | . | . | . | ? | . | .
CN(C(=O)COC(=O)c1ccc2c(c1)OCO2)C1CCCCC1 | . | . | . | / | / | /
CC(=O)N1CC(O)CC1C(=O)O (centres undefined) | / | / | / | . | . | /
COc1ccc(N2CCN(C(=O)c3cn(C4CCCCC4)c(=O)c4c3c3ccccc3n4C)CC2)cc1 | / | / | / | / | / | .
O=C(NC1CCCC1)C(c1ccc(Cl)cc1)N(Cc1ccc(F)cc1)C(=O)CCl (centres undefined) | ? | . | . | . | . | .
COc1ccc(-c2c3c(=O)n(C)c(=O)n(C)c3cn2-c2cc(OC)ccc2OC)cc1 | ? | . | . | 13µM | .[5.75 µM] | .
COCCOC(=O)c1c(-c2ccccc2)c(-c2ccccc2)nn(C)c1=O | / | / | / | / | / | .
SMILES | HCV inhibitor | AmpC no deterg | AMA1-RON2 inh | Pf growth 48h | Pf growth 96h | AmpC detergent
Cc1nc2ccn(Cc3ccco3)c(=O)c2cc1C(=O)N1CCN(c2ccc(F)cc2)CC1 | / | / | / | / | / | .
CC(NC(=O)c1cc2ccccc2oc1=O)c1ccccc1 (centres undefined) | . | . | . | . | 11.7µM | .
Cc1ccccc1OCc1nnc(SCC(=O)Nc2ccc3nc(SCC(=O)Nc4ccccc4)sc3c2)n1C | 1.12µM | . | ? | 13.1µM | 10.4µM | .
COc1cc(NC(=O)N2CCC3(CC2)Nc2ccccc2-n2cccc23)cc(OC)c1OC | / | / | / | / | / | .
COc1cccc(CN2CCN(Cc3nc(-c4cccs4)oc3C)CC2CCO)c1 (centres undefined) | . | . | . | 9.3µM | ? | .
COc1ccc2c(/C=C/c3cc[n+](C)cc3)c[nH]c2c1 | ? | . | . | 1.2µM | 0.52µM | .
CC(=NNC(=S)N1CC2CCC(CC2)C1)c1ccncn1 | 0.32µM | / | ? | / | / | /
CC1CCCCN1S(=O)(=O)c1ccc(C(=O)Nc2sccc2C(N)=O)cc1 (centres undefined) | ? | . | . | 9.28µM | 9.28µM | ?
c1ccc2sc(C3CCN(Cc4nnnn4Cc4ccc5c(c4)OCO5)CC3)nc2c1 | ? | . | . | ? | . | .
CCN(CC)CCn1c2c(c(SCC(=O)Nc3ccc4c(c3)OCCO4)nc1=O)CCC2 | . | . | . | ? | 2.08µM | .
COc1ccc(C)cc1S(=O)(=O)N(C)CC(=O)N1CCCCC1 | . | / | . | / | / | /
COc1cc2c(cc1OC)-c1cc3ccc(OC)c(OC)c3c[n+]1CC2 | ? | . | . | 0.19µM | 0.17µM | ?
Cn1c(C(=O)N2CCN(C(=O)c3ccco3)CC2)cc2c(=O)n3ccccc3nc21 | ? | . | . | . | 4.65µM | .
CCOC(=O)C1CCN(c2ncnc3c2nnn3Cc2ccccc2Cl)CC1 | . | . | . | . | . | .
COc1cc(CCN2C(=O)c3cccc4cccc(c34)C2=O)c(S(=O)(=O)NCCCO)cc1OC | . | . | . | ? | 8.3µM | .
COC(=O)C1=CN(Cc2ccc(F)cc2)C=C(C(=O)OC)C1c1cc(OC)c(OC)c(OC)c1 | . | . | . | 1.31µM | . | ?
CC1=NN(c2ccc([N+](=O)[O-])cc2)C(=O)/C1=C\N(C)C | . | . | .[2.32 µM] | . | 7.4µM | ?
NC(=O)c1ccsc1NC(=O)C1CCCN1S(=O)(=O)c1ccc(Cl)cc1 (centres undefined) | . | . | . | ? | / | .
O=C(Nc1nc(-c2ccccc2)cs1)C1c2ccccc2Oc2ccccc21 | . | 0.18µM | . | 12µM | 10µM | .
CN1CCN(C(=O)CCN2C(=O)/C(=C\c3ccccc3F)SC2=S)CC1 | ? | . | . | ? | 12µM | ?
N/C(Cc1cccc2ccccc12)=N\OC(=O)Cc1cccs1 | . | . | . | ? | . | .
COc1cc(Cn2c(=O)sc3ccccc32)ccc1OC(C)C | / | / | / | / | / | .

High-throughput results: PubChem BioAssay, National Center for Advancing Translational Sciences (NCATS)
